CYP2C19 act – cytochrome P450 2C19 (human) activation | activation factor at 5 µM | P33261 | AID 1025 | 96,000 tested, under 10 active | recombinant CYP2C19, luciferin-H EGE luminescence; hits give high values; 0 = fully inhibited enzyme, 1 = untreated enzyme;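 active = activation factor of at least 2 at 5 µM in the primary screen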
PostGolgi ctrl – growth of the yeast control strain, post-Golgi counter-screen; efflux-deficient yeast background strain, growth absorbance A615, 16 h; inhibition, % at 10 µM; 98,000 tested, 5% active
CYP2C9 act – increases human cytochrome P450 2C9 activity. AID 1024. activation factor at 5 µM. recombinant CYP2C9, luciferin-H conversion, luminescence; hits give high values; factor 1 = untreated enzyme, 0 = blocked. P11712. 96,000 tested, 1.4% active;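 active = activation factor of 2 or more for CYP2C9 at a 5 µM dose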
Target sequence (P11712 whole entry, looked up): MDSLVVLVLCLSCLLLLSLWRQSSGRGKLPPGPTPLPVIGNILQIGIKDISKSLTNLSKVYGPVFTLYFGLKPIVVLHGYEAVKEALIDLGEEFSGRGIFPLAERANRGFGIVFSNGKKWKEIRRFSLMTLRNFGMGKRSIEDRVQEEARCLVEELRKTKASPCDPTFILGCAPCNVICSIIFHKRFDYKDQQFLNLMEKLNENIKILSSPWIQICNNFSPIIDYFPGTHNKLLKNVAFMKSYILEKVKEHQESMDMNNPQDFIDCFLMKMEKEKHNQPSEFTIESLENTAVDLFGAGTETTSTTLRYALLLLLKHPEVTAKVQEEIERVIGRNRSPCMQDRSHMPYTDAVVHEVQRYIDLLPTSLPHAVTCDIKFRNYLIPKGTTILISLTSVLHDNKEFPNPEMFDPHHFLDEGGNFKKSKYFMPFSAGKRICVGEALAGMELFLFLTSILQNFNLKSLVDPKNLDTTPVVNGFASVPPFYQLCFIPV
CYP2C19 inh – blocks human cytochrome P450 2C19; CYP2C19 Supersomes, luciferin-H EGE luminescence, 30 min; P33261; 96,000 tested, 21% active; inhibition, % at 5 µM;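 active = CYP2C19 inhibition above a set limit at 5 µM in the primary screen, cut at about 50% in these data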
CYP2C9 inhib – blocks human cytochrome P450 2C9; AID 777; CYP2C9 Supersomes, luciferin-H conversion, luminescence; inhibition, % at 5 µM; P11712; 96,000 tested, 20% active;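 active = blocking of liver enzyme CYP2C9 beyond about 50% at 5 µM, limit read from the data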
PostGolgi yeast – growth inhibition of a yeast mutant, post-Golgi transport screen | 98,000 tested, 0.9% active | inhibition, % at 10 µM | post-Golgi transport phenotypic cell assay;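 also: yeast cells grown in 1536-well plates; yeast grown about 18 h at 30C before absorbance read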
Each line names hits and unclear results; the compound was inactive in the other large screens. This is a sample that favours compounds with a hit; in the whole collection about 32% have one here. Rule as the data show it, unless noted: active = inhibition above about 30%; inactive = the rest.

CC(C)NC(=O)c1ccc(OC2CSC2)cc1	none
COCC(=O)Oc1c(S(=O)(=O)c2ccc(C)cc2)c(C)nn1-c1ccccc1	CYP2C9 inhib 81
N#Cc1nc(Cc2cccc3ccccc23)oc1N1CCOCC1	none
Cc1ccc(-c2noc(CCC(=O)Nc3ccc4c(c3)OCO4)n2)cc1	none
O=C(CN1CCN(S(=O)(=O)c2ccc(Br)cc2)CC1)Nc1ccccc1F	PostGolgi ctrl 54, CYP2C19 inh 84
O=C1CC(c2ccco2)Cc2nc(N3CCN(Cc4ccc5c(c4)OCO5)CC3)ncc21 (stereo unspecified)	none
CCc1noc2c1/C(=N\O)CC(c1ccccc1)C2 (stereo unspecified)	CYP2C19 inh 76, CYP2C9 inhib 72
O=C(OC(C(=O)NCc1cccs1)c1ccccn1)c1cccs1 (stereo unspecified)	CYP2C19 inh 59
Clc1c(-c2nnc3n2CCC3)sc2ccccc12	CYP2C9 act 3
Cn1c(SCC(N)=O)nnc1C1CCN(C(=O)NCc2ccccc2)CC1	none
CCOC(=O)C1CCN(C(=O)COc2ccc(Cl)cc2)CC1	none
O=c1c2ccccc2ncn1CCCSc1ccc(Cl)cc1	PostGolgi ctrl 42
Cc1cccc(OCCC(=O)Nc2c(C)n(C)n(-c3ccccc3)c2=O)c1	none
C=CCOc1ccc(C2c3c(oc4ccccc4c3=O)C(=O)N2CCCN2CCOCC2)cc1 (stereo unspecified)	CYP2C9 inhib 54.7
Cc1cc(C)c2c(c1)OC(O)(C(F)F)CC2=O (stereo unspecified)	CYP2C19 inh 88
Nc1nnnn1N=C1CCCCC1	none
COc1ccc(NC(=O)NCCCN2CCCC2=O)c(OC)c1	CYP2C19 inh 54
O=C(O)C1CCCCC1C(=O)Nc1ccc(F)cc1F (stereo unspecified)	none
COc1cc(OC)c(CN2CCN(c3ccc(F)cc3)CC2)cc1Br	CYP2C19 inh 77.5
Cc1ccc(/C=C/C(O)=C2/C(=O)N(C)C3(C)CC2c2ccccc2O3)cc1 (stereo unspecified)	PostGolgi ctrl 44
O=S(=O)(NCc1cccnc1)c1cc(Cl)ccc1Cl	none
Cn1cccc1Cc1nnc(SCC(=O)Nc2ccc3c(c2)OCO3)n1CCc1ccccc1	CYP2C19 inh 55, CYP2C9 inhib 57
Cc1ccc(CNC(=O)c2sc3nc4c(c(C(F)(F)F)c3c2N)CCC4)cc1	none
CCn1c(SCC(=O)N2CCCc3ccccc32)nnc1-c1cccs1	none
COc1cc(OC)cc(C(=O)N2CCN(C3CCN(Cc4ccccc4)CC3)CC2)c1	none
CCc1nc(SCC(=O)NCc2ccco2)c2c(=O)n(C)c(=O)n(C)c2n1	none
CCOC(=O)c1sc2nc(C(C)C)c3c(c2c1N)CC(C)(C)OC3	CYP2C9 inhib 69
NS(=O)(=O)c1ccc(S(=O)(=O)NCCc2ccccc2)cc1	CYP2C19 inh 85.0
Cc1ccc(C(=O)Nc2ncc3c(n2)CC(c2ccco2)CC3=O)cc1 (stereo unspecified)	none
O=C(NCc1ccccc1F)c1ccc2c(c1)OCO2	CYP2C19 inh 73
Cc1ccc(C(=O)NCC(C)(C)O)cc1	none (no result: CYP2C19 act, CYP2C9 act, CYP2C19 inh, CYP2C9 inhib)
CCCC(=O)Nc1ccc(C(=O)N2CCCC2)cc1	none
CCOC(=O)c1sc2nc(CC(=O)OC)nc(NCCN(CC)CC)c2c1C	none
O=C(CCC(=O)c1ccc(Oc2ccccc2)cc1)Nc1ccc(Cl)cc1Cl	none
COc1ccc(/C=C/c2c([N+](=O)[O-])c(=O)n(C)c(=O)n2C)cc1O	CYP2C9 inhib 53
Cc1ccc(-c2nsc3c(N4CCC(C(N)=O)CC4)ncnc23)cc1	none
O=C(NCCc1ccc(Cl)cc1)C1CCN(S(=O)(=O)c2ccc(-n3cnnn3)cc2)CC1	none
Cn1c(-c2sc3ccccc3c2Cl)n[nH]c1=S	CYP2C19 inh 52.4, CYP2C9 inhib 77.0
Cc1ccc(C)c(NC(=O)CSc2nnc(CSc3nc(C)cc(C)n3)n2Cc2ccco2)c1	CYP2C9 inhib 51.2
CCC(C(=O)NCc1ccccc1OC)n1nc(C)n2c(cc3occc32)c1=O (stereo unspecified)	CYP2C19 inh 56, CYP2C9 inhib 63
COc1ccc2c(c1OC)C(=O)OC2CC(=O)c1ccc(N(C)C)cc1 (stereo unspecified)	none
O=C(CCN1Cc2ccccc2C1)c1ccc2c(c1)OCCO2	CYP2C9 inhib 51.5
O=C(CSc1ncnc2c1cnn2CCc1ccccc1)Nc1cccc(C(F)(F)F)c1	CYP2C19 inh 78, CYP2C9 inhib 98
Cc1nn(Cc2ccc(Cl)cc2)c(=O)n1N(C)c1ncc(C(F)(F)F)cc1Cl	CYP2C19 inh 73
Cc1ccc(-c2nnc(SCC(=O)OC(C)C)n2N)cc1	none
Cc1cccc(-n2cnc(C(=O)NC3CCCCCC3)c2)n1	none
CCOC(=O)c1cnc(SC)nc1Sc1cc(Cl)ccc1Cl	PostGolgi yeast 33.3
O=S1(=O)CCN2C(c3ccc4c(c3)CCCC4)=CSC2=N1	none
COC(=O)c1cc(OC)c(OC)cc1NC(=O)CN1CCOCC1	none
CCN1C(=O)CC(C(=O)NC)SC1=Nc1cc(Cl)c(O)c(Cl)c1 (stereo unspecified)	none
C=CCOC(=O)C1=C(C)NC(SC)=C(C#N)C1c1ccc(OCC)cc1 (stereo unspecified)	CYP2C19 inh 86, CYP2C9 inhib 93
O=[N+]([O-])c1ccc(-c2nc3ccc([N+](=O)[O-])cc3[nH]2)cc1	none
O=C(CCSc1ccccc1)Nc1nccs1	CYP2C19 inh 62
Cc1ccc(CNCCC2=CCCCC2)cc1	CYP2C19 inh 93.9
Cc1cc(NC(=O)CSc2nnc(-c3cccnc3)n2C)no1	none
CN(C)CCNc1ncnc2c1sc1nc(N3CCOCC3)c3c(c12)CC(C)(C)SC3	none
CNc1nc(SCc2ccccc2Cl)nc2c1CCCC2	PostGolgi ctrl 45, CYP2C19 inh 98, CYP2C9 inhib 90
Cc1ccc(-c2csc(NC(=O)c3cccc([N+](=O)[O-])c3)n2)cc1	none
O=C(Cn1cnc2ccccc2c1=O)NCCC(=O)Nc1ccc2c(c1)OCCO2	CYP2C9 inhib 51.4
